From PubChem
This is a sample that favours compounds with a hit; in the whole collection about 5.2% have one here.
Vif inh = inhibitors of HIV Vif. AID 602346. inhibition, % at 7.49 µM. HEK293T cells, Vif self-association by quenched fluorescence, imaging, 24 h. 340,000 compounds, 0.35% hits; in the data active = inhibition above about 50%, passing the limit was not always enough; inconclusive = no clear call, values can overlap the other calls; inactive = below about 31%
SKN-1 block = inhibitors of C. elegans SKN-1 | C. elegans VP596 Pgst-4::GFP/RFP ratio, acrylamide-induced, 24 h | inhibition, % at 21.8 µM | AID 624304 | 360,000 compounds, 0.49% hits;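 active = interference check ratio from 0.5 to 1.5 plus GFP to RFP signal ratio inhibition reaching or exceeding a fixed threshold, cut at about 30% in these data, passing the limit was not always enough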
GRIN3A LBD mod = modulates the human NR3A ligand-binding domain. NR3A LBD differential scanning fluorimetry, Tm shift; 0% = protein alone, 100% = glycine-bound protein. Tm shift relative to glycine control, % at 25 µM. 340,000 compounds, 2.5% hits;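 active = melting temperature shift of at least 10% of the positive control shift, at one fixed dose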
SMARCA2 act = activators of SMARCA2 function | MG213 cells, MMTV-luciferase reporter, dexamethasone, overnight | activation, % at 9.1 µM | 370,000 compounds, 1% hits | AID 652017; in the data active = activation above about 7.8%;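 also: 0% = vehicle wells and 100% = reference activator wells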
NadD block = blocks S. aureus nicotinate mononucleotide adenylyltransferase | purified NadD enzyme, colorimetric absorbance read-out | inhibition, % at 20 µM | 360,000 compounds, 0.78% hits | AID 602399; in the data active = inhibition above about 26%
esBAF inh = SWI/SNF esBAF complex inhibition; mouse ES cells, Bmi1-luciferase knock-in reporter, 24 h; 100% = twice the neutral-well signal; reporter increase, % at 12.5 µM; 350,000 compounds, 2% hits; in the data active = activation above about 40%; inconclusive = no clear call, values can overlap the other calls;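 also: 0% = median of the plate's neutral control wells and 100% = double that signal; a rise in the Bmi1 reporter signal indicates esBAF inhibition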
NadD inh conf = confirmation of Staphylococcus aureus NadD inhibitors. shares compounds with NadD block. purified S. aureus NadD, colorimetric enzyme assay. inhibition, % at 20 µM. 2,000 compounds, 13% hits; in the data active = inhibition mostly above about 42%, no sharp cut-off; inactive = mostly below about 42%
SMARCA2 act conf = SMARCA2 activation, confirmation screen; shares compounds with SMARCA2 act; MG213 cells, MMTV-luciferase with dexamethasone, luminescence, overnight; MG213 cells expressing E1A, Rb sequestered; DMSO wells 0%, reference activator 100%; activation, % at 9.1 µM; 3,500 compounds, 30% hits; AID 652260;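 active = activation above its plate's cutoff, the mean activation of tested wells plus 3 SD, cut at about 7.9% in these data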
GAL4-VP16 Luc = activates GAL4-VP16 luciferase, flagging SMARCA2 activator hits; HEK293 GAL4-VP16 pG5luc reporter, luciferase luminescence; scaled: DMSO wells 0%, SAHA wells 100%; shares compounds with SMARCA2 act; AID 686939; 3,500 compounds, 41% hits; activation, % at 9.1 µM;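 active = activation above the solvent-only control well mean plus 3 SD, averaged across control plates, cut at about 5.2% in these data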
Numbers without * were called inactive; ? = inconclusive; . = no result shown.

SMILES	Vif inh	SKN-1 block	GRIN3A LBD mod	SMARCA2 act	NadD block	esBAF inh	NadD inh conf	others
Cc1cccc(NC(=O)CCCN2C(=O)C3CC=CCC3C2=O)c1 (stereo unspecified)	-1	-11	2	0	-3	.	.
Cc1ccc(-n2c(O)c(C=Nc3ccccc3-c3n[nH]c(=S)[nH]c3=O)c3ccccc3c2=O)c(C)c1	-12	3	-4	1	32*	13	37
CCOc1cc(NC(=S)NCc2ccco2)c(OCC)cc1NC(=O)C1CC1	9	-4	0	8.0*	0	-2	.	SMARCA2 act conf=-1;GAL4-VP16 Luc=1
CCC(=O)N1C[C@H](O)COC[C@@H]2O[C@H](CC(=O)N3CCCCC3)CC[C@H]21	.	.	.	.	.	-3	.
COc1cc2oc(=O)cc(CN3CCN(c4ccc(Cl)c(Cl)c4)CC3)c2cc1Cl	.	10	.	2	39*	-4	13
C#Cc1ccc([C@@H]2C=C(C(=O)NCc3ccccc3)O[C@H](OCCCCO)C2)cc1	-1	4	-3	0	39*	1	33
C[C@@H]1CN([C@H](C)CO)C(=O)c2cc(C#CC3CC3)cnc2O[C@@H]1CN(C)C(=O)Cc1ccccn1	.	.	.	.	.	1	.
Cc1ccc(-n2c(O)c(/C=N/Nc3ccc(S(=O)(=O)N4CCOCC4)cc3[N+](=O)[O-])c3ccccc3c2=O)c(C)c1	-9	16	-1	-6	43*	.	26
CCN(Cc1ccncc1)C(=O)c1cc(COc2ccc(F)cc2Cl)on1	-11	-7	-1	-2	4	14	.
CCN(CC)C(=O)c1cc2c(=O)c3cc(F)ccc3oc2nc1C	.	-4	0	9.6*	-7	33	.	SMARCA2 act conf=4;GAL4-VP16 Luc=4
Cn1c2ccccc2c(=O)c2ccc(NCCc3cccs3)cc21	18	13	-3	9.0*	36*	?	3	SMARCA2 act conf=9.4*;GAL4-VP16 Luc=14*
CN(C(=O)C=Cc1ccccc1)c1ccccc1	23	7	-4	3	-3	33	.
Cc1cc(C)cc(NC(=O)NCc2c(-c3ccccc3)noc2C)c1	17	2	0	-4	-8	-2	.
COC(=O)C[C@@H]1CC[C@@H]2[C@H](COc3ccc(NC(=O)c4ccc(C(F)(F)F)cc4)cc3C(=O)N2C)O1	.	.	.	.	.	-15	.
COc1cccc(-c2ccc3c(c2)O[C@H](CN(C)C(=O)C2CCOCC2)[C@H](C)CN([C@@H](C)CO)S3(=O)=O)c1	.	.	.	.	.	2	.
O=S(=O)(Nc1c(S(=O)(=O)c2ccccc2)c2nc3ccccc3nc2n1C1CCCCC1)c1ccccc1	-10	-13	-2	-4	32*	.	48*
COc1cc(C(=O)NN=Cc2ccc(N(C)C)cc2)cc(OC)c1OC	3	-8	.	-2	-2	-16	.
Cn1nc(N)c2ncc(-c3ccc(Cl)cc3)nc21	31	-3	.	9.1*	2	14	.	SMARCA2 act conf=8.9*;GAL4-VP16 Luc=7.7*
CCCc1cc(=O)[nH]c(SCC(=O)N2N=C(c3ccc(Cl)cc3)CC2c2ccco2)n1 (stereo unspecified)	2	28	-7	-6	35*	.	50*
CCCNC(=O)C[C@@H]1CC[C@@H]2[C@H](COc3ccc(NS(=O)(=O)CC)cc3C(=O)N2C)O1	.	.	.	.	.	-2	.
COCC#Cc1ccc([C@@H]2[C@H](CO)N3CCCCN(S(=O)(=O)c4ccccc4F)C[C@@H]23)cc1	.	.	.	.	.	-7	.
COc1ccc(NC(=O)N(C)C[C@@H]2OCCCC[C@@H](C)Oc3ccc(NS(=O)(=O)c4ccc(OC)cc4)cc3C(=O)N([C@@H](C)CO)C[C@H]2C)cc1	.	.	.	.	.	3	.
Cc1ccc(NC(=O)C2(c3ccccc3)CCCC2)nc1	.	-13	2	-1	32*	9	2
COc1cccc(-c2nnc(NC(=O)c3ccc4ncsc4c3)o2)c1	9	13	0	-2	31*	24	8
CCCNC(=O)C[C@@H]1CC[C@H]2[C@@H](COc3ccc(NC(=O)c4ccc5c(c4)OCO5)cc3C(=O)N2C)O1	.	.	.	.	.	1	.
SMILES	Vif inh	SKN-1 block	GRIN3A LBD mod	SMARCA2 act	NadD block	esBAF inh	NadD inh conf	others
O=C(c1ccccc1)c1cnc(-c2ccc(Cl)cc2)s1	-4	6	-1	14*	13	39	.	SMARCA2 act conf=6;GAL4-VP16 Luc=6.9*
NC(=O)[C@H]1CC2(CC(c3cccc(NC(=O)COc4ccc(Cl)cc4)c3)=NO2)CN1C(=O)c1ccc(Cl)cc1 (stereo partly specified)	-7	-12	5	0	40*	9	28
Cc1ccc(CNC(=O)c2ccc(N3CCC4(CC3)CC(c3cccc(Br)c3)=NO4)c(NC(=O)c3cccc(C)c3)c2)cc1	0	-18	0	-1	36*	0	1
CS(=O)(=O)Nc1cccc(-c2cc(NC=O)c3ncc(-c4ccc(F)c(Cl)c4)n3c2)c1	3	9	.	9.1*	15	12	.	SMARCA2 act conf=6;GAL4-VP16 Luc=2
C[C@H](NC(=O)C[C@H]1CC[C@@H](NC(=O)Cc2ccccn2)[C@H](CO)O1)c1ccccc1	.	.	.	.	.	-1	.
O=C(C[C@H]1CC[C@@H]2[C@H](COC[C@@H](O)CN2Cc2ccccc2F)O1)NC1CCC1	.	.	.	.	.	0	.
COc1ccccc1NC(=O)c1sc2ncn(CC(=O)Nc3ccccc3)c(=O)c2c1C	10	-17	1	-3	30*	0	5
S=c1[nH]nc(Nc2cccc3ccccc23)s1	0	11	0	11*	37*	.	44	SMARCA2 act conf=3;GAL4-VP16 Luc=1
O=C(NC1CC1)c1sc2cc(F)ccc2c1Cl	-2	1	-1	3	-4	39	.
O=C(C[C@@H]1CC[C@@H]2[C@H](COC[C@@H](O)CN2C(=O)C2CC2)O1)NCc1ccncc1	.	.	.	.	.	-4	.
CCCn1c(C(C)Nc2nc(-c3ccc(Cl)c([N+](=O)[O-])c3)cs2)nc2cc(Cl)c(N3CCCCC3)cc21 (stereo unspecified)	-6	-6	5	.	33*	-1	5
CC(=O)Nc1nc(C)c(C(C)=O)s1	-1	17	2	6	-1	2	.
COc1ccc(NC(=O)CSc2nc3c(cc2C#N)CN(C)CC3)cc1	.	13	-1	1	30*	-8	-8
Cc1onc(-c2ccccc2)c1-c1nnc(COC(=O)c2ccc(F)cc2)o1	.	2	.	-3	-2	-5	.
NC(=O)c1ccsc1NC(=O)CCc1ccccc1	1	24	-5	1	10	39	.
